A short description of assay [1]: reducers of endogenous Her2 protein level, primary screen, SKBR3 breast tumor cells, AlphaScreen, ATP viability (AID 461;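 active means Her2 level under about 52% in both replicate screens, with viability over 70% of control, limit read from the data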;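 on Her2 level: lower value means less Her2 protein in the cells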;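 on viability: percent of carrier control wells set as 100% viability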). To be noted: 18-24 h, measured here: SKBR3 viability, ATP luminescence, at 10 µM. (In Alpha technology, singlet oxygen from a donor bead excites a nearby acceptor bead.)
The target in assay [2] is Receptor tyrosine-protein kinase erbB-2 (Homo sapiens) (UniProt P04626). The assay is described as above. To be noted: 18-24 h, at 10 µM, stronger effect = lower value.
Sequence of Receptor tyrosine-protein kinase erbB-2 (Homo sapiens) (P04626 whole entry, looked up): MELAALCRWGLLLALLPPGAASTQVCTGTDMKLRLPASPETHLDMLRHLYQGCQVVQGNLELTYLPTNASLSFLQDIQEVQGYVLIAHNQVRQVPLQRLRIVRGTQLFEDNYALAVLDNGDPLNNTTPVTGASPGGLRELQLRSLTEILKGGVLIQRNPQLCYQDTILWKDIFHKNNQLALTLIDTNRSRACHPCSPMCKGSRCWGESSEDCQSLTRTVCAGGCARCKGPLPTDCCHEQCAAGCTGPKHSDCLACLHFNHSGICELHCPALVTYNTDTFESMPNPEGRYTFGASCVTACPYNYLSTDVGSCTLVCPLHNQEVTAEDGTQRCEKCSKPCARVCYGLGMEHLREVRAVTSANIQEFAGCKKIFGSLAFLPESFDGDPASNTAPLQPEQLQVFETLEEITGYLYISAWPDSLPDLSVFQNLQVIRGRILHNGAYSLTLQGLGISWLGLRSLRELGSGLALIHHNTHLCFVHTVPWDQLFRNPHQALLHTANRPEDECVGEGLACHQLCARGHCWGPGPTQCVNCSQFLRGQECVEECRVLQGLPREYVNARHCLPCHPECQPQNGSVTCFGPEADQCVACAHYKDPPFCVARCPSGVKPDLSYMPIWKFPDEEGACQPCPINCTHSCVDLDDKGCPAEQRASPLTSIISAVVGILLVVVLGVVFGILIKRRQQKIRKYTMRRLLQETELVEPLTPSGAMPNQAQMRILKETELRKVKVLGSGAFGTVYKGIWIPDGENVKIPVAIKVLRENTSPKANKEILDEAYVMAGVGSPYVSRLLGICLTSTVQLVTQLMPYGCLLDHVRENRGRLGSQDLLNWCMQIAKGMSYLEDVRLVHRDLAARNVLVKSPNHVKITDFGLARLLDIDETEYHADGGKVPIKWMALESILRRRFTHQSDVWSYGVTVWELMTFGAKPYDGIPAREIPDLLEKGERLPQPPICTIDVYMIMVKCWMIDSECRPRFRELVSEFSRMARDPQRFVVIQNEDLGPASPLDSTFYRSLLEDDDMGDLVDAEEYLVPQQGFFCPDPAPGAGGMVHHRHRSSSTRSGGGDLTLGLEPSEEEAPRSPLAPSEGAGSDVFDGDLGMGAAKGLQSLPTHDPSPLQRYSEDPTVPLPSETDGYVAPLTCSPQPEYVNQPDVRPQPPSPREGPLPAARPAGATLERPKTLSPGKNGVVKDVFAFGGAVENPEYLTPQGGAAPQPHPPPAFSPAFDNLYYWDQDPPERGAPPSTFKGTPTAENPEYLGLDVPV
Assay [3] can be described thus: SK-BR-3 cell growth inhibitors, pilot screen, 24 h, human (AID 572;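 active means viability at or below 10% of carrier control in both of two separate runs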;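 further: compound exposure lasted between 18 and 24 h rather than exactly 24 h; 100% = carrier-treated control wells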). To be noted: SK-BR-3 viability, CellTiter-Glo luminescence, at 10 µM, stronger effect = lower value.
Assay [4] can be described thus: HUVEC growth inhibition – cell-based, human, primary screen (AID 575;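 active means viability at or below 30% in both replicate assays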;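 further: 100% = median of untreated cell wells with 0.1% DMSO on each plate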). The settings on record: HUVEC proliferation, CellTiter-Glo luminescence, 72 h; at 10 µM; stronger effect = lower value. (In general: Cellular ATP, detected with luciferase, serves as a proxy for viable cell number.)
A short description of assay [5]: growth inhibitors of H69AR lung tumor, primary screen, human, duplicate replicates (AID 580;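 active means viability at or under a set limit in both replicates, limit being median viability minus 3 SD, cut at about 48% in these data, passing the limit was not always enough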;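 further: 100% = mean luminescence of untreated wells and 0% = no signal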). The settings on record: H69AR lung tumor cells viability, ATP luminescence, 72 h; at 10 µM; stronger effect = lower value.
A short description of assay [6]: reversal of MRP1-mediated doxorubicin resistance, pilot screen, H69AR cells, doxorubicin co-treatment (AID 601;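 active means viability loss from added drug above about 55%, and viability with drug at most 40%, in both replicates, limit read from the data, passing the limit was not always enough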). The settings on record: CellTiter-Glo, 72 h, at 10 µM; for differential viability (reversal): stronger effect = higher value.
Assay [7] can be described thus: 384-well plate pilot, post-Golgi transport modulator project, inhibition of yeast transport mutant growth (AID 636; in the data active means inhibition above about 31%). To be noted: absorbance 615 nm, about 18 h, stronger effect = higher value.
Assay [8] in a line: growth suppression of yeast trafficking mutant, preliminary HTS, modulators of trafficking downstream of Golgi apparatus project, 1536-format plate, OD 615 nm (AID 637; in the data active means inhibition above about 30%). The settings on record: yeast transport mutant growth, absorbance 615 nm, 18 h; stronger effect = higher value.
Assay [9] in a line: OD615 S. cerevisiae growth inhibition, permissive medium, pilot counter-assay, permissive growth control for S. cerevisiae lifespan shortening project (AID 705;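 active means growth inhibition above 25% in both replicates, a cutoff set 3 SD above the mean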). To be noted: OD615, 24 h, at 10 µM, stronger effect = higher value.
A short description of assay [10]: Restrictive medium S. cerevisiae growth inhibition, OD615, pilot screen of yeast lifespan reduction project, restrictive growth control (AID 706;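 active means growth inhibition above a set limit, 3 SD over mean compound inhibition, in both replicates, cut at about 43% in these data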;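 further: modified DeaD lifespan yeast strain shifted to restrictive glucose medium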). The settings on record: OD615, 48 h, at 10 µM, stronger effect = higher value.
A short description of assay [11]: viability gain of MRP-1-high H69AR cells under doxorubicin, pilot screen, MRP-1 activator project, CellTiter-Glo, duplicate (AID 807).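 Further: compound pretreatment 18-22 h then 72 h combined with doxorubicin; 0% = doxorubicin alone and 100% = vehicle without doxorubicin.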 To be noted: H69AR viability with doxorubicin, CellTiter-Glo luminescence; at 10 µM; stronger effect = higher value.
Assay [12] can be described thus: growth suppression of beta-catenin knockout HCT116, pilot screen, human colon tumor cells (AID 823;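 active means cell viability at or below a set limit in both duplicate runs, the limit being the all-compound median minus 4 SD, cut at about 23% in these data, passing the limit was not always enough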;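 further: 0% = wells killed by 20 µM Hyamine and 100% = untreated DMSO cell wells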). To be noted: CellTiter-Glo, 60 h, at 10 µM, stronger effect = lower value.
A short description of assay [13]: growth suppression of PTEN-deleted HCT116, pilot screen, cell-based, HCT116 clonal line, CellTiter-Glo (AID 824;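 active means viability at or below 27.92% in each of two runs, the all-compound median minus 4 SD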;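 further: 0% = 20 µM Hyamine control and 100% = vehicle cell control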). The settings on record: 60 h, at 10 µM, stronger effect = lower value.
A short description of assay [14]: inhibitors of the yeast RAM network, pilot screen, dse1pr::URA3 reporter, 5-FOA selection (AID 869;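 active means inhibition over a set limit, the all-compound mean plus 3 SD, in both replicate runs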;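 further: 0% = DMSO wells with no growth and 100% = 10 µM 1-NA-PP1 with full growth; RAM network block rescues cells from 5-FOA so hits raise OD615 growth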). To be noted: S. cerevisiae dse1pr::URA3 5-FOA growth, OD615, 2 d; at 10 µM; stronger effect = higher value; strain carries analog-sensitive mutant Cbk1 kinase.
The nature of assay [15]: RAM signaling pathway blockade in yeast – S. cerevisiae, Pdr1DBD-CYC8 efflux-inhibited sensitized strain, primary screen (AID 1298;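 active means RAM network inhibition above 8.4% in each of two replicates, 3 SD over the compound average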;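 further: 0% = DMSO untreated cells without growth and 100% = 10 µM 1-NA-PP1 full growth; higher means more yeast growth rescued from 5-FOA killing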). The settings on record: S. cerevisiae cbk1-as DSE1-URA3 strain, 5-FOA growth OD615, 2 d; at 50 µM; stronger effect = higher value.
[16] abbreviates: H69AR cells + 2 uM doxorubicin, measured here: viability with 2 uM doxorubicin, stronger effect = lower value.
Setting [17] is: H69AR cells, compound alone cytotoxicity.

Records with an inconclusive call do not appear. Calls of active or inactive are those of the source.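 How the source made its calls, unless noted: active means viability increase at or above a cutoff of the median across tested compounds plus 3 SD (cut at about 8.5% in these data, passing the limit was not always enough); inconclusive means some gains above the cutoff, reason not given; inactive means the rest.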

Broadly, the viability is a read-out of living cells in per cent, often relative to untreated cells. One may read the inhibition as the relative decrease from the control value, in per cent.

For `COc1cccc(NC(=O)c2nnn(Cc3ccc(Br)cc3F)c2N)c1`, the viability is 98% in [1]; 98% (inactive) in [3]; 59.4% (inactive) in [4]; 72% (inactive) in [5]; 69.2% in assay [6] (setting [16]); 72% in [6] (setting [17]). Besides, the results for the viability in assay [12] and in assay [13] were 94.5% (inactive) and 95.7% (inactive), respectively. For the same compound, in [2], the Her2 level was 89% (inactive). Also, in assay [6] (H69AR cells + 2 uM doxorubicin), the differential viability (reversal) was 2.77% (inactive). Moreover, the values for the inhibition in [7], in [8] and in assay [14] were -3.33% (inactive), 2.46% (inactive) and 1.61% (inactive), respectively. The growth inhibition is -7.21% (inactive) in [9] and -5.7% (inactive) in assay [10]. Besides, the viability increase in assay [11] is -0.51% (inactive). The RAM network inhibition in assay [15] was 5.85% (inactive).
For `O=C(Nc1ccccc1)c1cnc2n(c1=O)CCS2`, the viability in assay [1] is 92.5%; in assay [3] it was 92.5% (inactive); in assay [4], 101% (inactive); in assay [5], 91.1% (inactive); in [6] (setting [16]) it was 93.5%; in assay [6] (setting [17]) it was 91.1%. In addition, the viability was 104% (inactive) in [12] and 97.2% (inactive) in [13]. For the same compound, in assay [2], the Her2 level is 88% (inactive). In [6] (H69AR cells + 2 uM doxorubicin), the differential viability (reversal) was -2.48% (inactive). The values for the inhibition in assay [7], in assay [8] and in [14] were -4.8% (inactive), -0.49% (inactive) and 1.94% (inactive), respectively. For the same compound, the growth inhibition in assay [9] was -8.84% (inactive); in [10] it was 5.01% (inactive). Moreover, the viability increase in assay [11] was -0.69% (inactive). In addition, the RAM network inhibition in assay [15] was 2.15% (inactive).
With `CC(=O)NC(CCS(C)(=O)=O)C(=O)Nc1cccc2ccccc12` (stereo not drawn), the viability in assay [1] was 108%; in assay [3], 108% (inactive); in assay [4], 94% (inactive); in assay [5], 87.5% (inactive); in assay [6] (setting [16]), 97.7%; in [6] (setting [17]) it was 87.5%. Further, the figures for the viability in assay [12] and in [13] were 103% (inactive) and 88.3% (inactive), respectively. In addition, the Her2 level in [2] is 102% (inactive). In assay [6] (H69AR cells + 2 uM doxorubicin), the differential viability (reversal) was -10.2% (inactive). In addition, the inhibition in assay [7] was -1.87% (inactive); in [8] it was -5.5% (inactive); in [14] it was 1.77% (inactive). For the same compound, the growth inhibition in [9] was -12.6% (inactive); in assay [10], -14.3% (inactive). Besides, the viability increase in assay [11] was -2.44% (inactive). Further, in [15], the RAM network inhibition is 8.64% (inactive).
`COc1ccc(-c2nc3c(n2O)CCC/C3=N\O)cc1`: the viability is 89.5% in assay [1]; 89.5% (inactive) in assay [3]; 67.4% (inactive) in assay [4]; 86.5% (inactive) in assay [5]; 81.5% in [6] (setting [16]); 86.5% in [6] (setting [17]). For the same compound, the viability is 94.2% (inactive) in [12] and 96% (inactive) in assay [13]. Moreover, the Her2 level in assay [2] was 88.5% (inactive). Moreover, the differential viability (reversal) in assay [6] (H69AR cells + 2 uM doxorubicin) is 5% (inactive). The inhibition was -1.43% (inactive) in [7], 0.33% (inactive) in assay [8] and 0.805% (inactive) in assay [14]. Also, the growth inhibition was 1.93% (inactive) in [9] and 4.75% (inactive) in assay [10]. Moreover, the viability increase in assay [11] was -4.71% (inactive). Moreover, the RAM network inhibition in [15] is 3.84% (inactive).
In the case of `C=C(Cl)COc1ccc2c(C)cc(=O)oc2c1`, the viability in [1] was 108%; in assay [3] it was 108% (inactive); in [4], 102% (inactive); in assay [5], 101% (inactive); in [6] (setting [16]) it was 103%; in [6] (setting [17]), 101%. The viability in [12] is 97.8% (inactive); in [13] it was 84% (inactive). Moreover, the Her2 level in assay [2] is 92.5% (inactive). Moreover, in assay [6] (H69AR cells + 2 uM doxorubicin), the differential viability (reversal) was -2.75% (inactive). Also, the inhibition in assay [7] is 1.89% (inactive); in assay [8], -5.56% (inactive); in assay [14] it was 0.795% (inactive). Further, the results for the growth inhibition in assay [9] and in assay [10] were -6.04% (inactive) and 5.47% (inactive), respectively. Moreover, the viability increase in assay [11] was -0.42% (inactive). Moreover, the RAM network inhibition in assay [15] was 0.1% (inactive).
On to `CC1CC(NC(=O)c2cnc3n(c2=O)CCS3)CC(C)(C)C1` (stereo not drawn), for which the viability in [1] was 83.5%; in assay [3], 83.5% (inactive); in assay [4] it was 85.8% (inactive); in [5] it was 91.7% (inactive); in assay [6] (setting [16]), 85.6%; in assay [6] (setting [17]), 91.7%. Besides, the values for the viability in assay [12] and in assay [13] were 99% (inactive) and 90% (inactive), respectively. The Her2 level in [2] was 108% (inactive). In addition, the differential viability (reversal) in assay [6] (H69AR cells + 2 uM doxorubicin) is 6.09% (inactive). Further, the inhibition was -4.13% (inactive) in assay [7], -3% (inactive) in assay [8] and 0.545% (inactive) in assay [14]. Moreover, the figures for the growth inhibition in assay [9] and in assay [10] were -8.98% (inactive) and -8.4% (inactive), respectively. Also, the viability increase in assay [11] was -0.41% (inactive). Further, the RAM network inhibition in assay [15] is 0.68% (inactive).
Regarding `O=C(Cn1ncc2c1-c1ccccc1OC2)N1CCN(c2ccccn2)CC1`, the viability in assay [1] was 91.5%; in assay [3], 91.5% (inactive); in assay [4] it was 101% (inactive); in [5], 89.7% (inactive); in assay [6] (setting [16]) it was 85.5%; in assay [6] (setting [17]), 89.7%. Also, the figures for the viability in assay [12] and in assay [13] were 99.9% (inactive) and 92.7% (inactive), respectively. Further, in assay [2], the Her2 level is 108% (inactive). In addition, in assay [6] (H69AR cells + 2 uM doxorubicin), the differential viability (reversal) was 4.26% (inactive). Further, the figures for the inhibition in assay [7], in [8] and in assay [14] were -2.05% (inactive), 0.67% (inactive) and 0.525% (inactive), respectively. Moreover, the growth inhibition in assay [9] was -9.33% (inactive); in assay [10] it was -14.6% (inactive). Moreover, the viability increase in [11] was -1.13% (inactive). Also, the RAM network inhibition in [15] was 3.36% (inactive).
On to `CC(NC(=O)c1noc2c1CCCCC2)c1ccccc1` (stereo not drawn), for which the viability was 85.5% in assay [1]; 85.5% (inactive) in assay [3]; 89.1% (inactive) in assay [4]; 110% (inactive) in [5]; 91.7% in assay [6] (setting [16]); 110% in assay [6] (setting [17]). Also, the viability was 100% (inactive) in assay [12] and 102% (inactive) in [13]. Further, the Her2 level in [2] is 93.5% (inactive). Also, in assay [6] (H69AR cells + 2 uM doxorubicin), the differential viability (reversal) was 18.1% (inactive). The inhibition in assay [7] was -3.59% (inactive); in assay [8] it was -2% (inactive); in [14], -0.27% (inactive). Besides, the figures for the growth inhibition in [9] and in [10] were -16.4% (inactive) and -14.1% (inactive), respectively. For the same compound, in [11], the viability increase is 1.66% (inactive). The RAM network inhibition in assay [15] is 1.85% (inactive).
For `CCOc1ccc2[nH]c(C)cc(=O)c2c1`, the viability in [1] is 100%; in assay [3], 100% (inactive); in assay [4] it was 94.8% (inactive); in assay [5], 108% (inactive); in assay [6] (setting [16]), 89.6%; in assay [6] (setting [17]), 108%. The viability in assay [12] is 96.7% (inactive); in [13], 88.4% (inactive). The Her2 level in [2] is 100% (inactive). The differential viability (reversal) in [6] (H69AR cells + 2 uM doxorubicin) is 18.7% (inactive). Further, the inhibition is 0% (inactive) in [7], -9.02% (inactive) in assay [8] and 2.86% (inactive) in [14]. The growth inhibition in [9] was -12.8% (inactive); in assay [10] it was 3.82% (inactive). Besides, in assay [11], the viability increase was -2.11% (inactive). In assay [15], the RAM network inhibition is 3.45% (inactive).

Values taken from PubChem BioAssay.
